M1 ag = human M1 muscarinic receptor agonists, primary screen, Fluo-8 calcium fluorescence, CHO-K1 cells, HTS; Muscarinic acetylcholine receptor M1 (Homo sapiens), P11229; CHO-K1 hM1, agonist mode; 0% DMSO, 100% acetylcholine EC100; activation, % at 3 µM; 360,000 tested, 0.33% active; AID 588814, 2011;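 active means activation above the run's mean compound activation plus 3 SD, cut at about 16% in these data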;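 further: peak over basal fluorescence ratio within a 140 s kinetic read after compound addition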
Target sequence (P11229 whole entry, looked up): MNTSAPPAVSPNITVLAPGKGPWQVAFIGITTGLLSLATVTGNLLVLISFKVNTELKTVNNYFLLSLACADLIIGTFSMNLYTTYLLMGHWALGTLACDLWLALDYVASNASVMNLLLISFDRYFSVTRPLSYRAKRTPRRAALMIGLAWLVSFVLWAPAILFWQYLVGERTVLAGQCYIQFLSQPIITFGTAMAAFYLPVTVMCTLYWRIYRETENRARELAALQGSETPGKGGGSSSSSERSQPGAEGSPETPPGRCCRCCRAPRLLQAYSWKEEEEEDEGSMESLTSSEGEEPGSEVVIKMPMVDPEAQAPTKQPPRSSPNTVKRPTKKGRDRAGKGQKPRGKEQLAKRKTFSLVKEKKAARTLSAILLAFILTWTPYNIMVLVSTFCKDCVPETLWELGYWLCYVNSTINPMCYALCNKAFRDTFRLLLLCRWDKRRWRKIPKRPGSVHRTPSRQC
M1 ag parental = counter-screen for M1 agonists: effect in parental CHO-K1 cells | Fluo-8 calcium fluorescence; scaled to maximal ATP response, vehicle zero | activation, % at 3 µM | 360,000 tested, 0.48% active; in the data active means activation above about 15%;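 further: untransfected CHO-K1 host cells lacking M1 receptor as counterscreen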
CHRM1 antagonist = human M1 muscarinic receptor antagonists, primary screen, CHO-K1 cells, Fluo-8 calcium fluorescence, 1536-well; CHO-K1 hM1, ACh EC80 antagonist; inhibition, % at 3 µM; 360,000 tested, 1.3% active; AID 588852, 2011;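 active means percent inhibition above its own plate's cutoff, namely the mean of that plate's compound wells plus 3 SD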;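 further: peak over basal fluorescence ratio during 140 s after agonist addition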
CHRM1 PAM = human M1 muscarinic receptor positive allosteric modulators, primary screen, CHO-K1 cells, Fluo-8 calcium fluorescence, 1536-well. Muscarinic acetylcholine receptor M1 (Homo sapiens), P11229. CHO-K1 hM1, ACh EC20; 0% = ACh EC20, 100% = maximal ACh. activation, % at 3 µM. 360,000 tested, 0.088% active; in the data active means activation above about 19%, passing the limit was not always enough
M1 PAM parental = nonselective calcium activators in parental CHO-K1 cells, primary screen, counter-screen for M1 PAM project, cell-based, Fluo-8 calcium fluorescence, full deck, 1536-well; 360,000 tested, 0.02% active; ATP EC20; 0% at ATP EC20, 100% at ATP max; activation, % at 3 µM; AID 602247, 2012;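 active means activation above the run cutoff, the mean activation of all test compounds plus 3 SD, cut at about 40% in these data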;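 further: peak over basal fluorescence ratio in a 140 s read after ATP addition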
CHO-K1 Ca antag = counter-screen for M1 antagonists: effect in parental CHO-K1 cells. ATP-induced calcium, Fluo-8 fluorescence. inhibition, % at 3 µM. 360,000 tested, 0.6% active. AID 602250;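 active means inhibition above a per-plate cutoff, the plate's mean sample inhibition plus 3 SD, cut at about 24% in these data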
Each line names hits and unclear results; the compound was inactive in the other large screens. Compounds with a hit are over-represented: about 2.4% of the library has one in this group of screens.

O=C(COC(=O)c1ccc(F)cc1F)NC1CC1	CHO-K1 Ca antag 30
COCCCNC(=S)N1CCC(C(=O)c2ccc(Cl)cc2)CC1	none
CCOC(=O)[C@@H]1[C@H]2COc3ccccc3[C@H]2N2C(=O)N(c3cccc(Cl)c3)C(=O)[C@]12C	none
C/C(=N\NC(=O)c1cc2ccccc2cc1O)c1ccccn1	CHRM1 PAM 29
O=C(NCCc1ccccc1)c1ccc(CS(=O)Cc2ccc(Cl)cc2)o1 (configuration not stated)	none
CCOC(=O)C1CCN(C(=O)c2sc3nc(-c4ccccc4)cn3c2C)CC1	none
CN(C)CCCCCNCCCNC(=O)/C=N\O	none
COc1ccccc1N1CCN(C(=O)c2ccc(CS(=O)(=O)c3ccccc3OC)o2)CC1	M1 ag 17
CC(=O)Nc1cccc(OCCCNS(=O)(=O)c2ccc(C#N)cc2)c1	none
CC[C@H](C)[C@@H](CO)NC(=O)[C@H]1O[C@@H](n2ccc(N)nc2=O)[C@H](O)[C@@H]1O	none
O=C(CN1CCOCC1)Nc1cccc(C(=O)Nc2cccc(C(F)(F)F)c2)c1	none
CCN(CC(=O)Nc1ccc(S(=O)(=O)N2CCOCC2)cc1)Cc1ccccc1	none
Cc1ccc(NC(=O)C2CC(=O)N(c3ccccc3Cl)C2)cc1S(=O)(=O)N1CCOCC1 (configuration not stated)	none
COc1cc(C2C3=C(COC3=O)Oc3cc4c(cc32)OCO4)ccc1OC(C)=O (configuration not stated)	none
Cc1nn(-c2ccccc2)c(C)c1NC(=O)COc1cc(F)ccc1[N+](=O)[O-]	M1 ag parental 18
Nc1c(N(CCCO)C(=O)CCCN2C(=O)c3cccc4cccc(c34)C2=O)c(=O)[nH]c(=O)n1Cc1ccccc1	none
CN(CC(=O)Nc1cccc(S(=O)(=O)N2CCCC2)c1)CC(=O)Nc1ccc(Cl)c(C(F)(F)F)c1	CHRM1 antagonist 26, CHO-K1 Ca antag 32
COc1ccccc1C(=O)Nc1nc(C)cc(C)n1	none
CN1C(=O)/C(=C/c2ccc(OCc3ccc(F)cc3)cc2)N(C)C1=S	none
CCCCCCCCCC[n+]1cccc2c3ccccc3ccc21	M1 ag parental 18, CHRM1 antagonist 82, CHO-K1 Ca antag 40
CC(=O)c1ccc(S(=O)(=O)N2CCN(c3nc(-c4cccnc4)nc4ccccc34)CC2)cc1	CHRM1 antagonist 76
NC(=O)c1ccsc1NC(=O)COC(=O)/C=C/c1ccccc1[N+](=O)[O-]	M1 ag parental 18
CCc1nc2ccccc2n1CC(=O)OCC(=O)N(CC(C)C)c1c(N)n(Cc2ccccc2)c(=O)[nH]c1=O	none
Cc1ccc(S(=O)(=O)N2C[C@H]3C(=O)C[C@@H](c4ccccc4F)N(S(=O)(=O)c4ccc(C)cc4)[C@H]3C[C@H]2c2ccccc2)cc1	CHO-K1 Ca antag 31
O=C(Nc1ccc(F)cc1)C(NC1CCCCC1)c1ccccc1 (configuration not stated)	CHRM1 antagonist 60
O=C(c1cccc(C(=O)N2CCN(Cc3ccccc3)CC2)c1)N1CCN(Cc2ccccc2)CC1	none
CCN(CC)S(=O)(=O)c1cccc(C(=O)N/N=C/c2ccc(OC)c(O)c2)c1	CHO-K1 Ca antag 27
CC(C)CNC(=O)COC(=O)C1c2ccccc2Oc2ccccc21	none
OCCNCc1c(OCc2ccc(Cl)cc2)ccc2ccccc12	M1 ag parental 24
COc1cccc(CNc2ccc3c(c2)CCC3)c1	none
O=C(NCc1ccccn1)c1ccc(OC2CCN(Cc3ccccc3)CC2)cc1	none
COc1ccc(NS(=O)(=O)c2ccc(N3CCCCC3)c(NC(=O)C(C)NC(N)=O)c2)cc1 (configuration not stated)	none
CS(=O)(=O)c1ccccc1C(=O)Nc1cccc2ncccc12	none
Cc1cc(-c2nnc(SCC(=O)Nc3ccccc3C(F)(F)F)o2)c(C)n1-c1ccccc1	M1 ag 17
COc1ccc(CN(C)C(C)C(=O)Nc2ccc(S(=O)(=O)N3CCCCC3)cc2)c(OC)c1 (configuration not stated)	CHRM1 antagonist 91
COc1cc(C(C)=O)ccc1OCCN1CCC(Cc2ccccc2)CC1	CHRM1 antagonist 45.2
Cc1ccccc1C1(CCN2CCCCC2)CCOC(C)(C)C1 (configuration not stated)	CHRM1 antagonist 51.9
N#CC(CCc1ccccc1[N+](=O)[O-])(CCc1ccccc1[N+](=O)[O-])C(N)=O	none
COc1ccc(S(=O)(=O)N(C)C[C@H]2Oc3ccc(NC(=O)NC4CCCCC4)cc3C(=O)N([C@H](C)CO)C[C@@H]2C)cc1	none
CCN(CC#CCC(O)(c1ccccc1)C1CCCC1)C(C)C (configuration not stated)	CHRM1 antagonist 99
CCCC(CCC)C(=O)OC1C[C@H]2CC[C@@H](C1)[N+]2(C)C (some centres not stated)	CHRM1 antagonist 98
CC[N+](C)(CC)CCC(c1ccccc1)C1CCCCC1 (configuration not stated)	CHRM1 antagonist 100
COc1ccc(-c2csc(NC(=O)C3=NN(c4ccccc4)C(=O)CC3)n2)cc1	CHRM1 antagonist 24
CCOC(=O)c1cc(C#N)c(SCC(=O)c2cc(C#N)c(SC)nc2C)nc1C	none
O=C(Nc1ccccn1)c1cccs1	none
C=CCn1c(C)c(C(C)=O)c(N2CCCC2)nc1=S	CHRM1 antagonist 98
CCn1cc(C(=O)NCCCN2CC(C)CC(C)C2)c(=O)c2cc(S(=O)(=O)N(C)C3CCCCC3)ccc21 (configuration not stated)	none
COc1cccc(-c2cc(C(=O)N3CCN(c4ncccn4)CC3)c3ccccc3n2)c1	CHRM1 antagonist 45, CHO-K1 Ca antag 34
O=C(c1ccco1)N1CCN(Cc2nc3ccc([N+](=O)[O-])cc3c(=O)n2-c2ccccc2F)CC1	CHO-K1 Ca antag 28
COc1ccc(C(C(=O)NC2CCCC2)N(Cc2ccccc2)C(=O)CNC(=O)c2ccco2)cc1 (configuration not stated)	CHO-K1 Ca antag 32
NN=C(c1ccccc1)c1ccccc1	none
Fc1ccc(CNc2ncnc3cc(Cl)ccc23)cc1	M1 ag parental 16
CN(C(=O)COC(=O)c1ccc(S(=O)(=O)N2CCCC2)cc1)c1ccccc1	CHRM1 antagonist 50
